Screens as filed in PubChem BioAssay.
Compounds with a hit are over-represented: about 6% of the library has one in this group of screens.
D3 ag – qHTS of D3 Dopamine Receptor Agonist: qHTS. D3R DiscoveRx beta-arrestin cells, luminescence, 90 min. max activation, %. 410,000 compounds, 0.58% hits; in the data active = max activation above about 30%; also: 0% is about no effect
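Cells at 1500/well, incubated overnight, then treated with pinned compounds (dopamine as control) for 90 min at 37 degrees C. DiscoveRx reagent added for 30 - 60 minutes at room temperature; luminescence read.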
D1 potentiator – Potentiators of Human D1 Dopamine Receptor: qHTS. potentiation, % at 10 µM. D(1A) dopamine receptor (Homo sapiens), P21728. HEK293 TREx D1 cells, calcium flux, dopamine EC20 potentiation. 360,000 compounds, 0.036% hits; in the data active = potentiation above about 30%; also: 0% is about no effect
Target sequence (P21728 whole entry, looked up): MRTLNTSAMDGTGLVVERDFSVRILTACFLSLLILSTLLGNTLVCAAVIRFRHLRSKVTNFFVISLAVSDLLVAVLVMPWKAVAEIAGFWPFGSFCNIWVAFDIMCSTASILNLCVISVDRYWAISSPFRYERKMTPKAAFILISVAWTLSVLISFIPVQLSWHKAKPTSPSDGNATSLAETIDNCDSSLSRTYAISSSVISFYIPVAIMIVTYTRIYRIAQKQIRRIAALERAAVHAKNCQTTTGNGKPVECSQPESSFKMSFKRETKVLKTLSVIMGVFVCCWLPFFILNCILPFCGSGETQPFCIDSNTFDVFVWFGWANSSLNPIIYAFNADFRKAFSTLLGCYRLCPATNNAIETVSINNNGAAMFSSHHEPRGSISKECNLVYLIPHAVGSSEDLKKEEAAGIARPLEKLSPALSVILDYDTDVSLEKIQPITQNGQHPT
D1 agonist – Allosteric Agonists of the Human D1 Dopamine Receptor: qHTS | D(1A) dopamine receptor (Homo sapiens), P21728 | HEK293 T-REx D1 cells, calcium flux, agonist mode | activation, % at 2 µM | 360,000 compounds, 1% hits | AID 504660, 2011; in the data active = activation above about 30%; also: 0% is about no effect
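Inducible HEK293 T-REx D1 cells, force-coupled to calcium signalling, were plated at 4000 cells/well with tetracycline and held overnight at 30 C. After no-wash calcium dye loading, compound-evoked calcium rise over 180 s flagged agonists.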
DRD3 antagonist – qHTS of D3 Dopamine Receptor Antagonist: qHTS | 360,000 compounds, 2.5% hits | AID 652054, 2013 | max response, negative = inhibition, % | D3R cells, DiscoveRx beta-arrestin luminescence, antagonist mode; hits give low values | D(3) dopamine receptor (Homo sapiens), P35462; in the data active = max response below about -50%; inconclusive = no clear call, values can overlap the other calls; also: % is scaled to controls: 0 for no effect and ±100 for the full control effect
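Cells plated overnight at 1500 cells/well, then exposed to library compounds with dopamine controls for 90 minutes at 37 degrees C. DiscoveRx reagent added for 30–60 minutes at room temperature; luminescence read, quantitative HTS format.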
D1 antagonist – Antagonist of Human D 1 Dopamine Receptor: qHTS | D(1A) dopamine receptor (Homo sapiens), P21728 | HEK293 TREx D1 cells, calcium flux, dopamine EC80; hits give low values | activity change, negative = inhibition, % at 10 µM | 360,000 compounds, 3.2% hits | AID 504652, 2011; in the data active = activity change below about -30%; also: % is scaled to controls: 0 for no effect and ±100 for the full control effect
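After overnight tetracycline induction at 30 C, force-coupled D1 HEK293 cells took up a no-wash calcium dye at room temperature. Compounds were added and monitored 180 s, and the response to EC80 dopamine was then recorded.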
* marks the source's active call; other numbers are inactive results; ? = inconclusive; nt = no result shown.

SMILES	D3 ag	D1 potentiator	D1 agonist	DRD3 antagonist	D1 antagonist
CCOC(=O)C1CCN(CC(=O)Nc2c(C(=O)OC)[nH]c3ccc(Cl)cc23)CC1	13	2	1	-3	-25
CCC(CC)C(=O)NCc1nc2cccnc2n1Cc1ccc(F)cc1	-11	-1	0	nt	22
COc1cc(OC)cc(-c2cc3nc(C)c(CCC(=O)NC(C)CCc4ccco4)c(C)n3n2)c1 (stereo unspecified)	6	-4	0	1	-1
CC(C)(C)OC(=O)N1CCC(NC(=O)c2[nH]cnc2C(=O)Nc2ccccc2F)CC1	5	nt	nt	34	nt
COc1cc(OC)cc(-c2c(Sc3ccccc3)c3cc(-c4cnc(OC)nc4)ccc3n2C)c1	40*	nt	nt	?	nt
COc1ccccc1NC(=O)NCC1(N(C)C)CCCCC1	-25	4	2	-82*	-2
NNC(=O)c1[nH]c2ccc([N+](=O)[O-])cc2c1-c1ccccc1	-7	2	1	-14	-7
CCc1ccc(-c2nc(CN3CCC(C(=O)NCc4ccccc4OC)CC3)c(C)o2)cc1	-9	-6	41*	-17	-17
O=[N+]([O-])c1cc(-c2ncccn2)c([N+](=O)[O-])s1	-19	-6	1	-104*	-14
O=C(O)CCNC(=O)CCCn1nnc2ccccc2c1=O	-7	-1	1	-7	-43*
Cc1ccccc1NC(=O)c1c(F)c(F)c(F)c(F)c1F	-11	12	1	-11	-13
O=S(=O)(NC1CCc2ccccc21)c1ccccc1 (stereo unspecified)	-15	nt	nt	?	nt
COc1ccc(NC(=O)Cn2c(=O)n(Cc3ccccc3)c(=O)c3sc4ccccc4c32)cc1	0	2	3	nt	-30*
COC(=O)c1c(-c2ccc(Cl)cc2)noc1N1CCN(c2ccc(F)cc2)CC1	64*	-2	1	nt	-10
CCc1cc2c(s1)c1cnn(Cc3ccccc3F)c(=O)c1n2C	nt	-1	24	nt	9
O=[N+]([O-])c1ccc(NNC(=S)Nc2ccccc2)cc1	-2	-7	2	-93*	-3
COc1ccc(-c2noc(CCC(=O)NCc3ccco3)n2)cc1	-6	-6	0	171	-37*
Cc1ccc(Nc2nc(N3CCOCC3)c3ccccc3n2)cc1	0	-13	1	8	-60*
CC(C)(C)c1ccc(C(=O)N2CCC2(C)C(=O)Nc2cccc3ccccc23)cc1 (stereo unspecified)	3	nt	nt	0	nt
COc1ccc(C(O)c2ncc(-c3ccccc3Cl)[nH]2)cc1F (stereo unspecified)	1	nt	nt	12	nt
O=C1c2ccccc2C(Nc2ccccc2F)N1c1cccnc1 (stereo unspecified)	-1	nt	0	1	-35*
COc1cc(NC(=O)COC(=O)c2n[nH]c3ccccc23)c(C)cc1[N+](=O)[O-]	-6	-8	1	12	nt
Cn1c2ccccc2c2nnc(SCC(=O)Nc3cccc(C(=O)O)c3)nc21	-3	6	4	-19	45
COc1ccc(CNC(=O)C(=O)NCCCn2ccnc2)cc1	2	-4	1	19	-1
CCOc1ccc(C(C)NC(=O)Nc2ccc(F)cc2F)cc1 (stereo unspecified)	-3	-1	12	7	-77*
SMILES	D3 ag	D1 potentiator	D1 agonist	DRD3 antagonist	D1 antagonist
COCCNC(=O)CSc1nc2ccccc2c(=O)n1CC1CCCO1 (stereo unspecified)	1	-3	3	10	-76*
CCOC(=O)CN1C(=O)C(Sc2n[nH]c(-c3ccc(C)cc3)n2)CCc2ccccc21 (stereo unspecified)	6	1	0	-7	-66*
CC(=O)Nc1ccc(NC(=O)c2cc(=O)c3cc(C)c(C)cc3o2)cc1	2	2	2	-14	4
COc1ccc(CNC(=O)c2cc3sccc3n2C)cc1	-3	-1	0	nt	-52*
COc1ccc(CCN(C)CCCC(C#N)(c2ccc(OC)c(OC)c2)C(C)C)cc1OC (stereo unspecified)	nt	nt	nt	-88*	nt
CCCCN(CC)CCCNC(=O)c1c(C)oc2ncnc(N3CCOCC3)c12	60*	-6	1	nt	-25
COCCN(CCOC)S(=O)(=O)c1ccc(C(=O)NC2CCN(Cc3ccccc3)CC2)cc1	-4	7	0	12	28
O=C(c1ccc(F)cc1)C1CCN(Cc2ccc(F)cc2)CC1	-22	-10	-4	-88*	-15
CC1(C(=O)Nc2cccc(C(F)(F)F)c2)Cc2c(-c3cccc(C(N)=O)c3)ccnc2O1 (stereo unspecified)	-2	nt	nt	0	nt
CCOC(=O)c1ccc(NC(=O)Nc2nncs2)cc1	0	nt	nt	34	nt
CCN(CC(=O)N1CCN(Cc2ccccc2)CC1)S(=O)(=O)c1ccccc1	-10	-7	11	?	-18
C=CCN(C(=O)CSC1=NC(=O)CN1C(C)=O)c1nc(C)c(-c2ccccc2)s1	2	10	1	?	-23
CCOC(=O)c1ccc(COC(=O)CNC(=O)CNC(=O)Cc2ccccc2)cc1	9	-1	3	9	6
CN1/C(=C\C=C(/C#N)C(=O)Nc2ccccc2F)C(C)(C)c2ccccc21	5	4	277*	6	-18
COc1ccc(C(=O)Nc2ccc3oc(-c4ccc(F)cc4Cl)nc3c2)cc1	-4	-3	0	nt	-38*
CCCCN(C)C(=O)c1ccc2c(c1)N(CC)C(=O)c1ccccc1S2=O (stereo unspecified)	6	-4	1	0	-1
O=C(NCCN1CCC(n2c(=O)[nH]c3ccccc32)CC1)C(c1ccccc1)c1ccccc1	-16	nt	nt	-78*	nt
CN(C)CC(O)COc1cc2ccccc2cc1C(=O)N1CCCCC1 (stereo unspecified)	-4	-1	1	-59*	-1
COc1cc(NS(=O)(=O)c2cccc3nsnc23)cc(OC)c1	3	-4	3	-64*	-5
Cc1nn(Cc2ccc([N+](=O)[O-])cc2)c(=O)n1-c1c(F)cccc1F	1	-3	1	-61*	-4
C=C1/C(=C\C=C2/CCC[C@]3(C)[C@@H]([C@H](C)OCCC(C)(C)O)CC[C@@H]23)C[C@@H](O)C[C@@H]1O	0	nt	nt	nt	nt
CCCNC(=O)c1ccc(N2CCC3(CC2)CC(c2cccc(Br)c2)=NO3)c(NC(=O)c2ccc(Cl)c([N+](=O)[O-])c2)c1	2	2	-1	?	2
Cc1cccc(N(C(=O)c2csnn2)C(C(=O)NCc2ccccc2)c2cccs2)c1 (stereo unspecified)	4	-2	2	2	0
COc1ccc2c(c1)CC(C(=O)NCCN1CCN(c3ccccc3F)CC1)CO2 (stereo unspecified)	2	-5	1	nt	-40*
